In article PMC10726135, “HNF4α isoforms regulate the circadian balance between carbohydrate and lipid metabolism in the liver”:
Over roughly 18,000 sequences, “log2 normalized intensity” has its median near 0.39; the highest 2% begin near 6.6. The list comes from a sample in which the highest values are over-represented; it also holds similar and randomly drawn sequences.

Molecular target: T1, HNF4alpha2 (COS-7 nuclear extract) (Homo sapiens, UniProt P41235 1-474)
T1 sequence: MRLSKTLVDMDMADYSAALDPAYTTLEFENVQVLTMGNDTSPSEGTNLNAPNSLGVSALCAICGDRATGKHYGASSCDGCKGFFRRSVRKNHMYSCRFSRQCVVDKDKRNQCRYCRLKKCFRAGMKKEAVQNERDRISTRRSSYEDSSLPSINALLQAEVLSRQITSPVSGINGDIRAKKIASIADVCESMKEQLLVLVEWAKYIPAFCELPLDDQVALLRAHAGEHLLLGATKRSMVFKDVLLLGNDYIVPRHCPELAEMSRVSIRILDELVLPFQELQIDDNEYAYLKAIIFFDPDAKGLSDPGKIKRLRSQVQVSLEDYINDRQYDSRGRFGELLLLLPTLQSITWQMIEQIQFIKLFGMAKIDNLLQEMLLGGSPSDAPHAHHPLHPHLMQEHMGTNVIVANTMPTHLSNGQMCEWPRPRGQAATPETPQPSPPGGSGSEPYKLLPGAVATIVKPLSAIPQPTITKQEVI
Assay: protein-binding microarray; COS-7 nuclear extract on double-stranded Agilent 4x180k PBM; binding buffer, salt, pH and temperature not given in the material; high values mean tight binding
Settings: chain copies: 2; label: 3' end of strand 1 on the slide; dsDNA, one strand shown
How it was run: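 Using CaPO4, COS-7 cells were transiently transfected with a human HNF4α isoform expression vector, and their nuclear extracts were applied to a custom Agilent SurePrint G3 4x180k double-stranded oligonucleotide array (~60 nt; ~44,000 test sequences in quadruplicate). Bound HNF4α was imaged at 2-µm resolution with an Agilent G2565CA scanner. Agilent software supplied the background-corrected, normalized gProcessedSignal that serves as the binding signal.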

Going from “GAGAGAATGACCCTTGCTTGACCCATTATGGCCTAGGGAGATTAGAGTATCGGTCGA” to “AGAACAAACAATGGTTTGGGACAAAGTTTGGCCTAGGGAGATTAGAGTATCGGTCGA”, the binding signal falls from 2.36 log2 normalized intensity to 0.489 log2 normalized intensity.

Compared with “CCGCGGCGGGCCCTCGACCTTTGCCCTCCAGCCTAGGGAGATTAGAGTATCGGTCGA”, “CCACTGCGACCTTTGCCCTCCCTAAATCCAGCCTAGGGAGATTAGAGTATCGGTCGA” is lower in binding signal: 9.87 log2 normalized intensity for the first, 6.95 log2 normalized intensity for the second.

Compared with “ACCGGCAGAGAGAAGCCACTGCGACCTTTGGCCTAGGGAGATTAGAGTATCGGTCGA”, “CTTCTCCGCGGCGGGCCCTCGACCTTTGCCGCCTAGGGAGATTAGAGTATCGGTCGA” is higher in binding signal: 4.92 log2 normalized intensity for the first, 5.07 log2 normalized intensity for the second.

First: CTTTGCCCTCCCTAAATCCAGAGGTATTTGGCCTAGGGAGATTAGAGTATCGGTCGA
Second: CAGAGAGAAGCCACTGCGACCTTTGCCCTCGCCTAGGGAGATTAGAGTATCGGTCGA
The binding signal of the first is lower: 1.88 log2 normalized intensity for the first, 9.89 log2 normalized intensity for the second.

First: CCTCCTAATCACTGCCCTTTGGTGCCTCTTGCCTAGGGAGATTAGAGTATCGGTCGA
Second: CCCTCCCTAAATCCAGAGGTATTTGGCCCAGCCTAGGGAGATTAGAGTATCGGTCGA
The binding signal of the first is higher: 2.28 log2 normalized intensity for the first, 1.59 log2 normalized intensity for the second.

Going from “AGAAGCCACTGCGACCTTTGCCCTCCCTAAGCCTAGGGAGATTAGAGTATCGGTCGA” to “TTGCCATGACCTTTGAAGCCCAGAACACTCGCCTAGGGAGATTAGAGTATCGGTCGA”, the binding signal falls from 7.38 log2 normalized intensity to 3.59 log2 normalized intensity.

Compared with “TTCCCCTCCCTTCCACCTTTGCCCTCCAAAGCCTAGGGAGATTAGAGTATCGGTCGA”, “TCAGCCTTCTCCGCGGCGGGCCCTCGACCTGCCTAGGGAGATTAGAGTATCGGTCGA” is lower in binding signal: 5.76 log2 normalized intensity for the first, -0.582 log2 normalized intensity for the second.

Going from “ACATGAGCTAGTGCTAAAGGTCATATCCAAGCCTAGGGAGATTAGAGTATCGGTCGA” to “GGCCTTTGGACCCAGACTGAATCACACTACGCCTAGGGAGATTAGAGTATCGGTCGA”, the binding signal falls from 4.2 log2 normalized intensity to 3.76 log2 normalized intensity.

Going from “GGTGTTAAAATAACGACCTTTGGGCTAAAAGCCTAGGGAGATTAGAGTATCGGTCGA” to “AGGCCAGCTCATAGGGATCAGATAAGAAGTGCCTAGGGAGATTAGAGTATCGGTCGA”, the binding signal falls from 3.81 log2 normalized intensity to -0.997 log2 normalized intensity.

Compared with “GTAACCTCAAAGGAGGTCAGAACTGTGGACGCCTAGGGAGATTAGAGTATCGGTCGA”, “CCATAGCGAAGCCGGCGGCGGAATGCTTGTGCCTAGGGAGATTAGAGTATCGGTCGA” is lower in binding signal: 1.22 log2 normalized intensity for the first, -0.837 log2 normalized intensity for the second.

Compared with “TGGCTGGCGGCTAGTGTACAGGTGACCTTTGCCTAGGGAGATTAGAGTATCGGTCGA”, “GCTAGGTGGCGGGCTGGCTCAGGACAGGTGGCCTAGGGAGATTAGAGTATCGGTCGA” is lower in binding signal: 7.2 log2 normalized intensity for the first, 0.0816 log2 normalized intensity for the second.

Going from “GGCGGCTAGTGTACAGGTGACCTTTGGAATGCCTAGGGAGATTAGAGTATCGGTCGA” to “CTAGTGTACAGGTGACCTTTGGAATGAACCGCCTAGGGAGATTAGAGTATCGGTCGA”, the binding signal falls from 8.95 log2 normalized intensity to 7.14 log2 normalized intensity.

Compared with “AAAGCTGGCTGGCGGCTAGTGTACAGGTGAGCCTAGGGAGATTAGAGTATCGGTCGA”, “AGATAGTGACGGAGGTGACCTTTGGTTGTCGCCTAGGGAGATTAGAGTATCGGTCGA” is higher in binding signal: 1.06 log2 normalized intensity for the first, 5.52 log2 normalized intensity for the second.

Going from “GGAATGAGCAGGAACCTTGTGGTGGTGAAAGCCTAGGGAGATTAGAGTATCGGTCGA” to “TATCTTTGGAGAATGCCTTTTGTGTAGGAGGCCTAGGGAGATTAGAGTATCGGTCGA”, the binding signal rises from 1.01 log2 normalized intensity to 1.64 log2 normalized intensity.

First: TTGGAGAATGCCTTTTGTGTAGGAGTACACGCCTAGGGAGATTAGAGTATCGGTCGA
Second: ACTCCACATATTGTAGATAATACTGTGTCAGCCTAGGGAGATTAGAGTATCGGTCGA
The binding signal of the first is higher: 1.7 log2 normalized intensity for the first, 0.275 log2 normalized intensity for the second.

First: TTCCCTTGTTTACCTTGGTGTTTCTTTGATGCCTAGGGAGATTAGAGTATCGGTCGA
Second: TAAGGAGCTGAGTCATAGTGGACTTTGCCTGCCTAGGGAGATTAGAGTATCGGTCGA
The binding signal of the first is lower: 1.68 log2 normalized intensity for the first, 6.9 log2 normalized intensity for the second.

Going from “ACAGCAGTGGACTTTGACCTTGGCACTGAAGCCTAGGGAGATTAGAGTATCGGTCGA” to “GCTAGTAAGGAGCTGAGTCATAGTGGACTTGCCTAGGGAGATTAGAGTATCGGTCGA”, the binding signal falls from 9.07 log2 normalized intensity to 3.44 log2 normalized intensity.

Going from “GAGCTCAGTCACAGCAGTGGACTTTGACCTGCCTAGGGAGATTAGAGTATCGGTCGA” to “AGCAGCCTCAGTGGCTCACAAATGGAGTTTGCCTAGGGAGATTAGAGTATCGGTCGA”, the binding signal falls from 11.2 log2 normalized intensity to 0.801 log2 normalized intensity.

Going from “ACAGCACTGACCTTTGAGAGTCAACACTGAGCCTAGGGAGATTAGAGTATCGGTCGA” to “AAGAAGAGCTCAGTCACAGCAGTGGACTTTGCCTAGGGAGATTAGAGTATCGGTCGA”, the binding signal rises from 2.58 log2 normalized intensity to 6.61 log2 normalized intensity.

First: GAGCAGCACTTTTGGAGTTTGACCTGGAGCGCCTAGGGAGATTAGAGTATCGGTCGA
Second: ACTTTGACCTTGGCACTGAAGAATGTCTAAGCCTAGGGAGATTAGAGTATCGGTCGA
The binding signal of the first is higher: 5.38 log2 normalized intensity for the first, 1.8 log2 normalized intensity for the second.

Compared with “GGAGAGCTAGTAAGGAGCTGAGTCATAGTGGCCTAGGGAGATTAGAGTATCGGTCGA”, “GGGGCAGAGTGAGCAGCACTTTTGGAGTTTGCCTAGGGAGATTAGAGTATCGGTCGA” is higher in binding signal: -0.825 log2 normalized intensity for the first, 1.51 log2 normalized intensity for the second.
